Measurements as given in ChEMBL document CHEMBL3988442, “University of Dundee, Small-Polar-MMV Screening Library” (2021).
For some of these results: Potency and affinity values are given separately.

What was measured:
Design in all cases: scale not given: direction of the effect not stated beside the values
[1] = target: Protein translocase subunit SecA (Escherichia coli (strain K12)) (UniProt P10408); experiment: Assay to Identify E. coli SecA ATPase Inhibitors; format: functional; conditions: 30 µM
Chain of Protein translocase subunit SecA (Escherichia coli (strain K12)) (P10408 whole entry): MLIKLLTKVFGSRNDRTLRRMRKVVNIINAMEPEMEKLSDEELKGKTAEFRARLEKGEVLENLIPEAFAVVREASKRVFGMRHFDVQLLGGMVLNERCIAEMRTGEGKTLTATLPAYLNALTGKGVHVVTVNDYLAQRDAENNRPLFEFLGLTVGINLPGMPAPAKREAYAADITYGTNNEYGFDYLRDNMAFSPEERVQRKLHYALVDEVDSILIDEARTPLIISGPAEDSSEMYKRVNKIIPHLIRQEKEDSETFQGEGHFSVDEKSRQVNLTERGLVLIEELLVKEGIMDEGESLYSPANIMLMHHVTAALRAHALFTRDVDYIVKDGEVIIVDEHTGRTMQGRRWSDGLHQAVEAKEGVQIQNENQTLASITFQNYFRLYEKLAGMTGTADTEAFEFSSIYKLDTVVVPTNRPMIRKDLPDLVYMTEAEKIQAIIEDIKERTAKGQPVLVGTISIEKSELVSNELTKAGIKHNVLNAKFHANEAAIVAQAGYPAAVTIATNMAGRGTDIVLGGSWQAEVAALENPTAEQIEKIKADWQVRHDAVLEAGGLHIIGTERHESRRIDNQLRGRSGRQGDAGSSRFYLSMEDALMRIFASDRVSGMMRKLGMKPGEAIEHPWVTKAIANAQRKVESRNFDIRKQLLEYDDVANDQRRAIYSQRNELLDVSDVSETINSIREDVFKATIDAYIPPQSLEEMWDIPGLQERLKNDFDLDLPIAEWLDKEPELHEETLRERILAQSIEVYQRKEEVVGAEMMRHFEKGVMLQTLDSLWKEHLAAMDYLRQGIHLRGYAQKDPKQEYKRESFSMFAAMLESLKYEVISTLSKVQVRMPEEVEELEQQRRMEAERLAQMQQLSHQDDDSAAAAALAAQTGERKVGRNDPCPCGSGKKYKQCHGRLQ

[2] = target: T1, Ubiquitin-activating enzyme e1, putative (Leishmania donovani (strain BPK282A1)) (UniProt E9BSI1); experiment: Leishmania donovani Ubiquitin Activating Enzyme (LdE1); format: functional; conditions: 30 µM
T1 sequence (whole entry): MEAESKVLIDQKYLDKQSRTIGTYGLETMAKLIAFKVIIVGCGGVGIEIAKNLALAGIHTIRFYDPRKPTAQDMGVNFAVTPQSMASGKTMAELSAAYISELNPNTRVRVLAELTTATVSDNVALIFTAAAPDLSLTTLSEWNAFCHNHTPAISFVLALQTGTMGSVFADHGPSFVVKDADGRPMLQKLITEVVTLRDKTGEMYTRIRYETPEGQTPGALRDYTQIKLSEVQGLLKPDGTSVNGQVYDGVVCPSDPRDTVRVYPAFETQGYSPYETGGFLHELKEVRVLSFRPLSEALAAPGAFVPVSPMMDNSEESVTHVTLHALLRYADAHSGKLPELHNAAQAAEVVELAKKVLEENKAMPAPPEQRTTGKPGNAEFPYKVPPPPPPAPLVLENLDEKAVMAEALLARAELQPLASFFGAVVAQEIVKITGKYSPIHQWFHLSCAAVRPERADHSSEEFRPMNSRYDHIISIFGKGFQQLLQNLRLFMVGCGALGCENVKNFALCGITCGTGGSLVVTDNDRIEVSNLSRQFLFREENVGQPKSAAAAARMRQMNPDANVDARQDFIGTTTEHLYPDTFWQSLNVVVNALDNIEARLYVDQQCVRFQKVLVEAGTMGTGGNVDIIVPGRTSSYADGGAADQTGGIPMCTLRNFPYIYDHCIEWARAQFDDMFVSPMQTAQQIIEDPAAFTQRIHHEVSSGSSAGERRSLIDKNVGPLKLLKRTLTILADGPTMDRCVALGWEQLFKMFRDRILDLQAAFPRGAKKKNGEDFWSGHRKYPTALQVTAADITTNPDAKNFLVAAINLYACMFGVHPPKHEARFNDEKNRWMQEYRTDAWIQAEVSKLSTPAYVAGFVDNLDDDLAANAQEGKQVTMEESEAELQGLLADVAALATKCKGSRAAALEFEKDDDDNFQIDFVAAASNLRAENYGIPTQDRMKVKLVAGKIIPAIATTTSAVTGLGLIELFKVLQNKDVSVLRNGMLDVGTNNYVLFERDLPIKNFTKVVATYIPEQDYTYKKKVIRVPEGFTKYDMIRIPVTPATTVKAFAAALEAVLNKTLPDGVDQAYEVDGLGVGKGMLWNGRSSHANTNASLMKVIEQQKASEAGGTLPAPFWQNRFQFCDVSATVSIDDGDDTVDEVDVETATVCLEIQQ

[3] = target: AMP-activated protein kinase, AMPK (Homo sapiens) (UniProt P54646+O43741+P54619+Q9UGJ0+Q9Y478+Q13131+Q9UGI9); experiment: AMP-dependent Kinase enzyme assay. An in vitro enzyme assay that detects ADP turnover that is directly proportional to AMPK activity. This uses naive AMPK that is activated during the assay with MK-8722; format: functional; conditions: 30 µM
[4] = target: Sialic acid-binding Ig-like lectin 9 (Homo sapiens) (UniProt Q9Y336); experiment: Hs-Siglec9 ALPHAscreen SOP 20170721; conditions: 10 µM
Chain of Sialic acid-binding Ig-like lectin 9 (Homo sapiens) (Q9Y336 whole entry): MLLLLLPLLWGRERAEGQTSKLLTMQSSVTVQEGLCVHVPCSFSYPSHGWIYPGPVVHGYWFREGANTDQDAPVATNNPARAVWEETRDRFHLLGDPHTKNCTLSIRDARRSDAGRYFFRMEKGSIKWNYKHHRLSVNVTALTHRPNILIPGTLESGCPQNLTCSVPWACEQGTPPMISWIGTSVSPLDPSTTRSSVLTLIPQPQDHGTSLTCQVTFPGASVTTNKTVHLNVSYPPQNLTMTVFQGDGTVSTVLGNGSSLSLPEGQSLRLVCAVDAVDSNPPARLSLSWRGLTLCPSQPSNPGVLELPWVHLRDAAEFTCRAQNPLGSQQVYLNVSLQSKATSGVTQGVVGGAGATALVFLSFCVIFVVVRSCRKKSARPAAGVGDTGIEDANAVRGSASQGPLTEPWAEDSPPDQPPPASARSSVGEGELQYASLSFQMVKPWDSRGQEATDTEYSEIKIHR

Trypanosoma cruzi = experiment: Trypanosoma cruzi phosphomannomutase and mannose-1-phosphate guanylyltransferase assay; format: functional; conditions: 10 µM
[5] = target: T2, Arginase-2, mitochondrial (Homo sapiens) (UniProt P78540); experiment: in vitro enzyme assay to detect the production of urea directly proportional to the activity of Arginase II; format: functional; conditions: 33.3 µM; also: in the data most compounds retested in dose-response had high values
T2 sequence (whole entry): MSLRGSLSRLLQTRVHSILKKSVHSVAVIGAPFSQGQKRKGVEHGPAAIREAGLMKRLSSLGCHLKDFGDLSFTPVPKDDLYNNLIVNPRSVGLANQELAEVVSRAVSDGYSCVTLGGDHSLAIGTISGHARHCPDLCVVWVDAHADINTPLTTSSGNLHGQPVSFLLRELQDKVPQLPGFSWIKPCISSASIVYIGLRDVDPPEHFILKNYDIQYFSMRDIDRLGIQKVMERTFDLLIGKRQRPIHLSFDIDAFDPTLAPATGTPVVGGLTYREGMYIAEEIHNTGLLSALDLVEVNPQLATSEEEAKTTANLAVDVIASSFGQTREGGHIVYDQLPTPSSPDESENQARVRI

[6] = target: T3, Proteasome subunit beta (Trypanosoma cruzi) (UniProt O96673); experiment: Trypanosoma cruzi proteasome chymotrypsin-like activity (TcProtChymo) assay.; also: in the data most compounds retested in dose-response had high values; format: functional; conditions: 9.37 µM
T3 sequence (whole entry): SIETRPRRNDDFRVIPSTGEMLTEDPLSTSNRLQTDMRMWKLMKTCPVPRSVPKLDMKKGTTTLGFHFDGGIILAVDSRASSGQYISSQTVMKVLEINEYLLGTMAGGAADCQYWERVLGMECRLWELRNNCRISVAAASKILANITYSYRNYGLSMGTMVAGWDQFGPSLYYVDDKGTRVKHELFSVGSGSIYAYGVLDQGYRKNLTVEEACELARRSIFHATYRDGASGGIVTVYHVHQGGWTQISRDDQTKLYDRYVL

Homo sapiens = organism: Homo sapiens; experiment: To identify inhibition of the IFN signalling (Jak-Stat) pathway via expression of an eGFP reporter gene under the control of an IFN-stimulated response element (ISRE) containing MxA promoter.; format: functional; conditions: 30 µM
[7] = target: T4, Tyrosyl-tRNA synthetase, putative (Trypanosoma cruzi (strain CL Brener)) (UniProt Q4DSP6); experiment: Trypanosoma cruzi tyrosyl tRNA synthetase (TcYRS) _High Tyrosine SOP; format: functional; conditions: 30 µM; also: in the data most compounds retested in dose-response had high values
T4 sequence (whole entry): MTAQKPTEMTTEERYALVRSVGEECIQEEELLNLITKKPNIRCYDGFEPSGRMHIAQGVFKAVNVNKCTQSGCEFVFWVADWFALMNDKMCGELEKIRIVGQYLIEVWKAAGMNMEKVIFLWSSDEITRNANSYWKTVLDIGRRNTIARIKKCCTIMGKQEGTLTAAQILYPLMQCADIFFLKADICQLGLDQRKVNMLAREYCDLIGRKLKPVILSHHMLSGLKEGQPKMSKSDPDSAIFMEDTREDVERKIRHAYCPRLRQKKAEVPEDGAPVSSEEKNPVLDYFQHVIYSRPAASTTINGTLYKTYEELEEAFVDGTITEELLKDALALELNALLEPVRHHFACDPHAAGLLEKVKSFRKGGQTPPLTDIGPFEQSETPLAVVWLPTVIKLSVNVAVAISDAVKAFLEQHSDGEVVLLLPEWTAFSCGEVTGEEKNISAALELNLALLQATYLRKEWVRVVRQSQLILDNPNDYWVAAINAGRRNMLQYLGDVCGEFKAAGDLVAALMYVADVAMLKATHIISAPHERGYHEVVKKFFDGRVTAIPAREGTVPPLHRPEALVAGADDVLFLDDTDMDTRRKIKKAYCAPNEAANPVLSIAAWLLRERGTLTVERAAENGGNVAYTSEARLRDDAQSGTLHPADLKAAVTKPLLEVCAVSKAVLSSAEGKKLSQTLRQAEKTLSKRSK

[8] = target: T4, Tyrosyl-tRNA synthetase, putative (Trypanosoma cruzi (strain CL Brener)); experiment: Trypanosoma cruzi tyrosyl tRNA synthetase (TcYRS) SOP; format: functional; conditions: 30 µM
[9] = target: Chromo domain-containing protein 1 (Saccharomyces cerevisiae (strain ATCC 204508 / S288c) (Baker's yeast)) (UniProt P32657); experiment: ScCHD-1 Enzyme Inhibition Assay; format: functional; conditions: 30 µM; also: in the data most compounds retested in dose-response had high values
Chain of Chromo domain-containing protein 1 (Saccharomyces cerevisiae (strain ATCC 204508 / S288c) (Baker's yeast)) (P32657 whole entry, the tested form may be a part): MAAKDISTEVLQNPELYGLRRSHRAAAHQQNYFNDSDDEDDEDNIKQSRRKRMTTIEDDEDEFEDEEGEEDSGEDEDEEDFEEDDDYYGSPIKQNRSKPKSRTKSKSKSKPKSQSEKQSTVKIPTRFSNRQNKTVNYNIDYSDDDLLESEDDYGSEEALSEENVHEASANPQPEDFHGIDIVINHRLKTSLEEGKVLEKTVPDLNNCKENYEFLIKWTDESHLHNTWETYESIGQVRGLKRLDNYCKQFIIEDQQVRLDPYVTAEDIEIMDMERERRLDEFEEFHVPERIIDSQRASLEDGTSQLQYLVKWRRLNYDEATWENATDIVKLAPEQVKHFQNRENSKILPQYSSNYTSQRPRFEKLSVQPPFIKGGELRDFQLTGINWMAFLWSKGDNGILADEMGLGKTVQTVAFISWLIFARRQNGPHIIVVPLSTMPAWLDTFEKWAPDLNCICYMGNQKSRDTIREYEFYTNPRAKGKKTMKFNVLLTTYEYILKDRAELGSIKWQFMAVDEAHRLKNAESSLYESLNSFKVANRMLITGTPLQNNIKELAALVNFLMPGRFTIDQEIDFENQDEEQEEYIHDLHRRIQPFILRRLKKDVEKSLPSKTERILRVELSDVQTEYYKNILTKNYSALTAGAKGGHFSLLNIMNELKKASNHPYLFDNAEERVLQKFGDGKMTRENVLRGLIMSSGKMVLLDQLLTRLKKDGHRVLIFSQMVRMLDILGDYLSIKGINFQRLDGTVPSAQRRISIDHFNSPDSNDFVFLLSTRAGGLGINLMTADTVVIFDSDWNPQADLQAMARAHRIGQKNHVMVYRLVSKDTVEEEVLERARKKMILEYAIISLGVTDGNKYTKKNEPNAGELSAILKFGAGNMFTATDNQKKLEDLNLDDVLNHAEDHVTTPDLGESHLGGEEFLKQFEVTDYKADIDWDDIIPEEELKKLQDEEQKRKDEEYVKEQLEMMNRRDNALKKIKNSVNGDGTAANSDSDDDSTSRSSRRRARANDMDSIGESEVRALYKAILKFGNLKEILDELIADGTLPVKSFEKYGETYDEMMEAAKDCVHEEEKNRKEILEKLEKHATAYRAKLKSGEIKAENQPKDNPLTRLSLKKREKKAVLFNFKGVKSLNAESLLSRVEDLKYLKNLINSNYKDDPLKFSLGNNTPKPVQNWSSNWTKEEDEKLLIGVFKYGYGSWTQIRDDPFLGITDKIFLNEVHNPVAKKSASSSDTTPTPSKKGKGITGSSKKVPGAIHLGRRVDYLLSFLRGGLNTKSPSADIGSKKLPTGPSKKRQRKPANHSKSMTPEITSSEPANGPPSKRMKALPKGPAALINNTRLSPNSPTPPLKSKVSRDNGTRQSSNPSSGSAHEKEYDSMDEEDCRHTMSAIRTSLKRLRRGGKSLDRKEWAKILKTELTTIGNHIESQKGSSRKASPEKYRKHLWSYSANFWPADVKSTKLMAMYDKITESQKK

Compound	Percent Effect [1] [%]	Percent Effect [2] [%]	Percent Effect [3] [%]	Percent Effect [4] [%]	Percent Effect (Trypanosoma cruzi) [%]	Percent Effect [5] [%]	Percent Effect [6] [%]	Percent Effect (Homo sapiens) [%]	Percent Effect [7] [%]	Percent Effect [8] [%]	Percent Effect [9] [%]
COc1ccc(C(C)=O)c(OCC(=O)NC(C)c2ccc(F)cc2)c1 (stereo not drawn)	-0.739	10.8	-5.53	8.21	5.77	23.6	9.19	-11.8	0	11.1	-6.76
CC(O)CN1CCN(C(=O)c2ccn(-c3cccc(Cl)c3)n2)CC1 (stereo not drawn)	-5.56	-2.6	12.7	-7.86	-6.93	1.07	1.18	26.4	-1.94	-9.76	-1.68
CC(NC(=O)NCc1cc[nH]n1)c1ccc2c(c1)CCC(=O)N2 (stereo not drawn)	-3.48	13	-2.39	10.7	5.43	0.712	4.9	4.17	4.85	21.9	-9.64
Cc1c[nH]nc1C1CCN(S(=O)(=O)N(C)C)CC1	-3.15	1.35	-2.65	1.12	-7.12	-1.16	-3.59	9.82	2.15	6.49	-2.55
Cc1cc(CN2CCN(CC(O)c3ccccc3)CC2)no1 (stereo not drawn)	-5.4	10.1	-4.74	1.14	7.65	2.28	-0.0819	-14.5	6.4	13.9	-1.57
c1ccc(-c2cnc(CN3CCn4c(nnc4C4CC4)C3)o2)cc1	3.62	13.2	-0.492	0.484	-0.564	6.9	10	18.2	6.37	17.1	-9.44
COc1cccc(-n2c(C)cc(C(=O)O)c2C)c1	-4.92	20.2	-3.83	-8.51	-6.52	2.28	10.7	31.6	-0.493	3.8	-2.26
O=C(C1CCCc2[nH]ncc21)N1CCCC1 (stereo not drawn)	-2.14	-2.7	2.45	-7.51	-0.0978	-1.24	5.92	-17.4	-2.15	-6.17	-2.26
